Results as given in PubChem BioAssay AID1159580 (chemical genetic matrix, 2015).
Screen size: about 5,500 compounds; about 2,000 (36%) were called active. Inconclusive results (about 18%) are left out. Cut-off read from the data, not from the text of the source: active = normalized growth mostly below about 0.91 (no sharp cut-off); inconclusive = no clear call, values can overlap the other calls; inactive = mostly above about 0.92. The list shows a part of the results.

Assay: chemical genetic growth profiling, strain panel (AID 1159580);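 note: tested at 20 µM; growth read once vehicle control cultures reached saturation at 30 °C; 1 = growth at the plate median or of vehicle wells; lower values mean less growth of the strain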
Settings: growth OD

Measured: normalized growth

O=C(Nc1ccc(C(F)(F)F)cc1)Nc1ccccc1C(=O)O
inactive: S. cerevisiae deletion strains, locus YAL013W, strain DEP1, hits give low values 0.975 | S. cerevisiae deletion strains, locus YBR229C, strain ROT2, hits give low values 0.993 | S. cerevisiae deletion strains, locus YCL061C, strain MRC1, hits give low values 0.967 | S. cerevisiae deletion strains, locus YDL101C, strain DUN1, hits give low values 0.994 | S. cerevisiae deletion strains, locus YDL134C, strain PPH21, hits give low values 0.989 | S. cerevisiae deletion strains, locus YDR150W, strain NUM1, hits give low values 0.972 | S. cerevisiae deletion strains, locus YEL061C, strain CIN8, hits give low values 1.01 | S. cerevisiae deletion strains, locus YGR078C, strain PAC10, hits give low values 0.984 | S. cerevisiae deletion strains, locus YGR229C, strain SMI1, hits give low values 0.975 | S. cerevisiae deletion strains, locus YHR030C, strain SLT2, hits give low values 0.99 | S. cerevisiae deletion strains, locus YHR087W, strain rtc3, hits give low values 0.994 | S. cerevisiae deletion strains, locus YJR043C, strain POL32, hits give low values 0.981 | S. cerevisiae deletion strains, locus YJR075W, strain HOC1, hits give low values 0.979 | S. cerevisiae deletion strains, locus YKL190W, strain CNB1, hits give low values 0.989 | S. cerevisiae deletion strains, locus YLR039C, strain RIC1, hits give low values 1.01 | S. cerevisiae deletion strains, locus YLR058C, strain SHM2 (second series), hits give low values 0.979 | S. cerevisiae deletion strains, locus YLR085C, strain ARP6, hits give low values 1 | S. cerevisiae deletion strains, locus YLR262C, strain YPT6, hits give low values 0.935 | S. cerevisiae deletion strains, locus YML094W, strain GIM5, hits give low values 1 | S. cerevisiae deletion strains, locus YMR219W, strain ESC1, hits give low values 0.971 | S. cerevisiae deletion strains, locus YMR263W, strain SAP30, hits give low values 0.991 | S. cerevisiae deletion strains, locus YNL153C, strain GIM3, hits give low values 0.977 | S. cerevisiae deletion strains, locus YNL298W, strain CLA4 (second series), hits give low values 0.96 | S. cerevisiae deletion strains, locus YNL322C, strain KRE1, hits give low values 0.971 | S. cerevisiae deletion strains, locus YNR030W, strain Alg12, hits give low values 1 | S. cerevisiae deletion strains, locus YOL006C, strain TOP1, hits give low values 0.939 | S. cerevisiae deletion strains, locus YPL055C, strain LGE1, hits give low values 0.996 | S. cerevisiae deletion strains, locus YPL241C, strain CIN2, hits give low values 0.977 | S. cerevisiae deletion strains, locus YPR135W, strain CTF4, hits give low values 0.949 | S. cerevisiae strains, strain wild type, hits give low values 0.968
